Source: ChEMBL document CHEMBL4888484, “Replenishing the malaria drug discovery pipeline: Screening and hit evaluation of the MMV Hit Generation Library 1 (HGL1) against asexual blood stage Plasmodium falciparum ,using a nano luciferase reporter read-out” (2022)
The whole screen tested about 150,000 compounds, of which about 540 (0.36%) showed an effect of 50% or more. Only a selection was taken, and strong results are over-represented in it overall.

Each compound was assayed on Plasmodium falciparum (assay: Primary screen in NF54 nanoGlo assay, in single point, at 2uM, 72h; a lower Z score goes with more inhibition). Conditions: timepoint 72 hour.
Type: functional, Erythrocyte

Row | SMILES | % Inhibition [%] | Z score
1 | Cc1nc(CCNc2nc(-c3ccccn3)nc3c2CCNCC3)no1 | -2 | 0.27
2 | CC(C(=O)Nc1ccc(Cl)cn1)N1CCCC(c2ccn[nH]2)C1 (centres undefined) | 5 | -0.83
3 | O=C(Cc1ccccc1Cl)N1CC[C@H](Oc2ccc3ccccc3n2)C1 | -5 | 0.96
4 | COc1cccc2c(Nc3ccc(C(=O)O)cc3)cc(C)nc12 | -3 | 0.28
5 | O=C(CCc1c(F)cccc1Cl)N1CC(Nc2cnccn2)C1 | -6 | 0.7
6 | CC1(C)C(NCC(O)COc2ccc(F)c(F)c2)[C@@H]2CCC[C@@H]21 (some centres undefined) | 61 | -6.95
7 | Cc1nc(Nc2ccc3c(c2)OCCO3)cc(-c2ccccc2)n1 | 5 | -0.89
8 | c1ccc(-c2nc(CN3CCCCCCC3)cs2)cc1 | -10 | 1.49
9 | O=C(Cc1ccc(F)cc1Cl)N[C@@H](Cc1ccncc1)C1CC(O)C1 (some centres undefined) | -6 | 1.08
10 | CN1CCC(N2CCC(CN(Cc3ccncc3)C3CCOCC3)CC2)CC1 | 0 | 0
11 | C[C@H]1[C@@H]2[C@@H](O)C([C@H](C)C(=O)NC3CCCC3)CC[C@@]2(C)CC[C@@H]1NC(=O)c1ccc(C#N)cc1 (some centres undefined) | 37 | 1.5
12 | COc1ccc(Cl)cc1-c1c(N2CCCC2)cn[nH]c1=O | 1 | -0.09
13 | C[C@H]1CCc2c(cnc3c(C(=O)NCc4ccccc4)cnn23)C1 | 33 | 0.71
14 | CC(C)(C)n1nc2nc(NCCN3CCCCC3)nc(-c3ccc(F)c(Cl)c3)c2c1N | 75 | -7.01
15 | Cc1ccc(S(=O)(=O)Nc2ccc(C)n(CC(=O)NCC(C)C)c2=O)cc1 | -22 | 3.01
16 | Oc1cccc(CNc2cccc3cccnc23)c1 | 27 | -3.62
17 | O=C(CC(c1ccccc1)c1ccccc1)N1CC(=O)N2CCc3ccccc3[C@@H]2C1 | 39 | -5.29
18 | CCc1ccc(CN2CCC[C@H](c3ncc[nH]3)C2)nc1 | 65 | -9.74
19 | CC[C@H]1CN2C=NC(N3CCN(C(=O)Nc4cc(F)cc(F)c4)CC3)=CC2=N1 | 68 | -4.25
20 | COc1ccc(-c2cc(OC(F)(F)F)ccc2O)nn1 | -8 | 1.53
21 | COc1cccc(NC(=O)Nc2ccc3c(c2)CN(CCc2ccc(OC)c(OC)c2)C(=O)[C@H](C)O3)c1 | 0 | -0.08
22 | C[C@H](NCCn1cccn1)C(=O)N1CCCCC1 | 3 | -0.33
23 | COc1ccc(OC)c(CNc2cc[nH]n2)c1 | -5 | 0.8

Row | SMILES | % Inhibition [%] | Z score
24 | O=C(Cc1ccc(N(Cc2cccc(F)c2)C(=O)C2CCCC2)cc1)NCCN1CCCC1 | 25 | -2.85
25 | Cc1ccc(CN(C(=O)c2ccccc2C)c2cccc(CC(=O)NCCN3CCCC3)c2)cc1 | -9 | 1.17
26 | COc1c2c(cc3c1[C@H](C(=O)NC(c1ccccc1)c1ccccc1)[N+](C)(C)CC3)OCO2 | 2 | -0.21
27 | CCOC(=O)N1CCC(C)(CN2CCS(=O)(=O)C[C@@H](C)C2)CC1 | -13 | 1.46
28 | O=C(NC[C@]12C[C@H]1COC21CCC1)c1ncoc1-c1ccon1 | 5 | -0.99
29 | Cc1cc(NC(=O)COc2ccccc2)nn1-c1ccc(Cl)cc1 | -3 | 0.32
30 | CN(C(=O)C(C)(C)Nc1ncc(C(F)(F)F)cc1Cl)c1ccc(Cl)cc1 | 59 | -7.64
31 | CC(=O)c1cccc(NC(=O)[C@@]23CCC(=O)N2c2ccccc2C(=O)N3C)c1 | 84 | -11.29
32 | CCC(=O)N(Cc1ccc(-c2ccc(Cl)cc2)o1)[C@H]1CCS(=O)(=O)C1 | 63 | -8.22
33 | O=c1nc2n(nc1-c1ccccc1)C1(CCC1)Nc1ccccc1-2 | 54 | -13.48
34 | CCc1cccc(NC(=O)N2CCN(c3nccs3)CC2)c1 | -2 | 0.21
35 | C[C@]1(c2cnccn2)NC(=O)N(Cc2cc(F)ccc2OC(F)F)C1=O | -4 | 0.57
36 | CCN(CC)S(=O)(=O)c1ccc2c(c1)nnn2CCNC(=O)Nc1cccc(F)c1 | 26 | -2.96
37 | Cc1cc(F)cc(NC(=O)N2CCCN(C(=O)C(F)(F)F)CC2)c1 | -11 | 1.45
38 | Cc1cc(C(=O)N2CCOC3(CCS(=O)(=O)CC3)C2)c(C)s1 | -13 | 1.28
39 | COc1cccc(C2c3[nH]c4ccccc4c3C[C@H]3C(=O)N(C4CCN(Cc5ccccc5)CC4)CC(=O)N23)c1 (some centres undefined) | 15 | -1.95
40 | O=C(NCCN1CCCC1)c1ccc(-c2c(-c3ccc(F)cc3)ncn2C2CCCC2)o1 | 5 | -0.8
41 | CC1CC(NCCc2cc(F)cc3c2OCOC3)CN1C1CC1 (centres undefined) | -5 | 0.45
42 | CCCN(CC(=O)N(Cc1ccco1)C[C@H]1CCCO1)C(=O)c1ccc(C)cc1 | -8 | 1.14
43 | O=C(CCOc1ccc(F)c(Cl)c1)NCc1cccnc1 | 15 | -2.11
44 | NC(=O)[C@@H]1CCCCN1C(=O)c1ccnc(-n2cccn2)c1 | 12 | -1.33
45 | Cc1[nH]c2ncnc(NC(=O)c3cccc(S(=O)(=O)NC4CC4)c3)c2c1C | -21 | 3.01
46 | Cc1cc(C)cc(NC(=O)c2c(C)sc3ncnc(N4CCCC4)c23)c1 | -2 | 0.31

Row | SMILES | % Inhibition [%] | Z score
47 | C[C@H]1CN(C2=Nc3ccc(C(F)(F)F)cc3Oc3ccccc32)CCN1C(=O)C1CCCCC1 | -10 | 0.96
48 | CC(C)c1nc(C(=O)Nc2[nH]nc(C3CC3)c2C#N)cs1 | -25 | 3.79
49 | CC(C)OCC(=O)Nc1ccn(CCCn2ccnc2)n1 | -7 | 1.24
50 | Cc1csc(CNC(=O)NCc2nnc3n2CCOCC3)c1 | -2 | 0.17
51 | CCOC(=O)c1cnc(N2CCN(Cc3cccnc3)CC2)s1 | -2 | 0.17
52 | Cc1nc(C(=O)Nc2[nH]c(=O)ncc2F)c(-c2ccccc2)o1 | 80 | -7.61
53 | O=C(NCC1(c2ccccc2)CCCCCC1)N1CCO[C@@H](CO)C1 | -5 | 0.59
54 | Cn1nccc1[C@@H]1CN(C(=O)Nc2nsc3ccccc23)CCO1 | -5 | 0.53
55 | COc1cc(OC)cc(-c2c3c(O)nn(C(C)C)c3nc3[nH]c(=O)n(C)c23)c1 | -3 | 0.3
56 | Cc1ncsc1CCNC(=O)[C@H]1CCN(c2ccc(C(F)(F)F)cn2)C1 | -4 | 0.7
57 | COc1ccc(Nc2nc(COC(=O)Cn3cnc4c3c(=O)n(C)c(=O)n4C)cs2)cc1 | -6 | 0.88
58 | Cn1cc(C(=O)N[C@H]2CCN(c3ccc(F)c(Cl)c3)C2)cn1 | -3 | 0.57
59 | Cn1c(CN2CCN(c3ccnc4ccccc34)CC2)cc(=O)n(C)c1=O | 17 | -2.24
60 | CN(CCNC(=O)CCc1cn(-c2ccccc2)nc1-c1ccc2c(c1)OCO2)C1CCCCC1 | 63 | -8.26
61 | COc1ccc(CN2CCc3cc(OC)c(OC)cc3[C@@H]2CNC(=O)Cc2ccccc2)cc1 | -3 | 0.38
62 | COc1ccc(-c2nn3c(N4CCCCCC4)cc(C)nc3c2C)cc1OC | -8 | 1.59
63 | CN1CCC[C@@H]1CCNC(=O)c1ccc2nc(-c3ccc(F)cc3)cn2c1 | 8 | -1.12
64 | COc1ccc(N(Cc2c(C)noc2C)Cc2c(C)noc2C)cc1 | -5 | 0.44
65 | O=C(O)c1ccc(Nc2c3ccccc3nc3ccccc23)cc1 | -3 | 0.3
66 | Cc1ccc(C(=O)N(Cc2cccc(F)c2)c2ccc(CC(=O)N[C@@H](C)c3ccccc3)cc2)cc1 | 74 | -8.26
67 | O=C(COC[C@H]1CCCCO1)NC(C1CC1)C1CC1 | -8 | 1.05
68 | COc1ccc(Br)cc1NC(=O)N(C)CCCn1ccnc1 | 8 | -0.86
69 | CCCc1c(C(=O)N2CCNc3ncccc32)cnn1C1CCCC1 | -7 | 1.14

Row | SMILES | % Inhibition [%] | Z score
70 | CCn1c(-n2nc(C)nc2[C@H]2CCS(=O)(=O)C2)nc2ccccc21 | 4 | -0.76
71 | CC(C)c1nc(O)cc(CN2CCCCC2)n1 | 33 | 1.16
72 | Cc1cc(NC(=O)c2ccc(Cl)c(F)c2)nc(=O)[nH]1 | -4 | 0.38
73 | COC[C@H](NCCc1cc(F)cc2c1OCOC2)C1CC1 | 63 | -8.98
74 | CCN1CCN(C2CCN(c3ncc(F)c(OC)n3)CC2)CC1 | 51 | -7.32
75 | COc1cccc(C(=O)N2CCN(C(=O)Cn3cc(Cl)cn3)CC2)c1 | -4 | 0.42
76 | Cc1cccc(NC(=O)C2C(=O)N[C@]34CCCCC3C2c2ccccc2O4)c1 (some centres undefined) | 2 | -0.27
77 | O=C(COc1ccc(Cl)cc1)NC1CCN(Cc2ccccc2)CC1 | -10 | 0.93
78 | Cc1c(-c2nn(-c3nc(C4CC4)cc(C(F)(F)F)n3)c(-c3cnn(C)c3C)c2Cl)cnn1C | 76 | -8.32
79 | Cc1nn(C(F)F)cc1-c1ccc(C(=O)N[C@H]2CCCC[C@@H]2O)cc1 | 1 | -0.28
80 | CCc1nc(C#N)cc(N2CCC[C@@H]2CS(C)(=O)=O)n1 | -2 | 0.21
81 | COc1ccc(C(=O)N[C@H]2CCOC3(CCOCC3)C2)c(C)c1 | 0 | 0.06
82 | Clc1ccccc1OCCn1nc(C2CC2)nc1C1CC1 | 2 | -0.37
83 | O=C(O)c1ccc2c(NC3CCCC3)ncnc2c1 | -5 | 0.71
84 | COc1ccc(-c2cc3n(n2)C[C@@](C)(C(=O)NCc2ccccc2)N(Cc2ccccc2Cl)C3=O)cc1 | 17 | -2.69
85 | O=C(NC1CC1C1CCCCC1)N1CCS(=O)(=O)CC1 (centres undefined) | 77 | -9.17
86 | COc1c[nH]c(C(=O)NC2CCCC2)cc1=O | -5 | 0.85
87 | COc1ccc(Oc2cn[nH]c2-c2ccc(OCc3ccc(F)cc3)cc2O)cc1 | 4 | -0.82
88 | NC(=O)c1n[nH]c2ccc(NC(=O)c3nn(-c4ccccc4)c(=O)c4ccccc34)cc12 | -3 | 0.31
89 | Cc1ccc(CN2CCN(C[C@@H](O)Cn3c4ccccc4n4c(=O)cc(C)c(C#N)c34)CC2)c(C)c1 | 86 | -13.14
90 | Cc1ccsc1-c1noc([C@H]2CCc3nccn3C2)n1 | -5 | 0.62
91 | CCOC(=O)Nc1cc(C2CC2)nn1-c1nc2c(c(=O)[nH]1)CCCC2 | 4 | -0.55
92 | Cc1cc(CNC(=O)N[C@@H]2CCc3cc(F)ccc32)on1 | -7 | 0.96
